Test results from PubChem BioAssay (EPA / NIEHS).
Activity calls are given as the source filed them. The calls were made as follows: active = hit-call score of the fitted dose curve at least 0.9, where 1 is the maximum; inactive = score below 0.9.

Experiment: CCTE_Shafer_MEA_acute_per_network_burst_spike_number_std: CCTE's Neural Acute Assay for Standard Deviation of Number of Spikes in a Network Burst, Shafer Lab (AID 2284020);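 also: fitted for decrease in spike-number SD versus DMSO so actives lower it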
Description: CCTE_Shafer_MEA_acute assay is conducted using Axion Biosystems 48 well microelectrode array (MEA) plates and Maestro recording system. Each well of the MEA plate contains a grid of 16 microelectrodes embedded in the culture surface. Electrically active cells, such as neurons, can be cultured over the electrodes, and electrical activity in these cells can be recorded extracellularly. The spontaneous firing of neurons is captured from each electrode on a microsecond timescale providing both temporally and spatially precise data. […] The CCTE_Shafer_MEA_acute assay uses primary cultures of rat cortical neurons. As these cultures mature over time, neural networks develop functional activity and form cohesive networks in which electrical activity can be highly coordinated. Baseline 40-minute recordings are made on days post-plating 13 or 15, followed by a secondary 40-minute recording after chemical exposure.CCTE_Shafer_MEA_acute_per_network_burst_spike_number_std is a component of the CCTE_Shafer_MEA_acute assay. It measures the standard deviation of the number of spikes (action potential firings) in a network burst (temporally-clustered group of spikes across multiple electrodes) during a recording in a microelectrode array (MEA) using Axion Biosystems Maestro 768 channel amplifier with the AxIS adaptive spike detector. The recordings before and after chemical treatment are used to calculate a percent change in the standard deviation of the number of spikes in network bursts in each well.Data from the assay component CCTE_Shafer_MEA_acute_burst_spike_number_std was analyzed into 1 assay endpoint. This assay endpoint, CCTE_Shafer_MEA_acute_burst_spike_number_std, was analyzed in the negative analysis fitting direction relative to DMSO as the negative control and baseline of activity. Using a type of functional reporter, gain or loss-of-signal activity can be used to understand electrical activity.
Spontaneous activity in the cortical cultures was recorded using an Axion Biosystems Maestro 768 channel amplifier and Axion Integrated Studios (AxIS) v1.8 (or later) software. The amplifier recorded from all channels simultaneously (gain = 1200 x; sampling rate = 12.5 kHz/channel): raw signals were filtered with a Butterworth band-pass filter (300-5000 Hz), which filters out slower local field potentials leaving only fast potentials, i.e., "spikes", arising from extracellular currents associated with action potentials (Pine 2006; Wheeler and Nam 2011). On-line spike detection of filtered signals was conducted with the AxIS adaptive spike detector, using a threshold of 8x the root mean squared (rms) noise on each channel. Any electrodes with rms noise levels greater than 5 uV were grounded (e.g., no data were recorded). Once grounded, an electrode was grounded for the duration of the experiment. All recordings were conducted at 37 C. Wells were deemed usable if on the day of the exposure >/= 10 electrodes were active (defined as >/= 5 spikes/min). On DIV 13 or 15, a minimum of three wells from one cortical culture preparation were treated with each compound (0.03-40 uM). Prior to recording baseline activity, each mwMEA plate was placed in the Maestro at 37 C and allowed to sit for 20 min while firing rates stabilized. Baseline activity (40 min) was recorded before the addition of each compound. An additional 40 min of spontaneous activity was recorded in the presence of each compound. Changes in network parameters relative to baseline were assessed following compound treatment.

SMILES	outcome	AC50
COc1ccc2sc(C(=O)Nc3nnn[nH]3)c(OC(C)C)c2c1	inactive	
CC[C@H]1CC[C@H](NCc2cc3c(cc2OC)[C@H]2C[C@H]2C(=O)N3C)[C@H](c2ccccc2)N1	inactive	
Cn1cnc([N+](=O)[O-])c1Sc1ncnc2nc[nH]c12	inactive	
Cn1c(=O)c2c(ncn2C)n(C)c1=O	inactive	
CC(C)=CCCC(C)=CC=O	inactive	
O=C(O)CCN(C1(C(=O)NO)CCCC1)S(=O)(=O)c1ccc(Oc2ccc(F)cc2)cc1	inactive	
CCCCCCc1ccc(O)cc1O		15.9 µM (active)
On1ccccc1=S	inactive	
CCCCC(CC)COC(=O)CCCCCCCCC(=O)OCC(CC)CCCC (stereo not drawn)	inactive	
CCCCCCCCCCCCc1ccccc1	inactive	
CCOC(=O)c1ccc(C2CCC(NC[C@H](O)COc3ccc(O)c(NS(C)(=O)=O)c3)CC2)cc1 (stereo partly drawn)	inactive	
O=C(O)c1cc(N=Nc2ccc(S(=O)(=O)Nc3ccccn3)cc2)ccc1O	inactive	
CCC(C)(C)C(=O)O[C@H]1C[C@@H](C)C=C2C=C[C@H](C)[C@H](CC[C@@H]3C[C@@H](O)CC(=O)O3)[C@H]21	inactive	
O=P(OC(CCl)CCl)(OC(CCl)CCl)OC(CCl)CCl	inactive	
Cc1[nH]cnc1C[C@H]1CCc2c(C)c3ccccc3n2C1=O	inactive	
COc1cccc(-c2ccc(/C=C\CN3CCCCCC3)cc2Cl)c1	inactive	
CC[C@H]1OC(=O)[C@H](C)[C@@H](O[C@H]2C[C@@](C)(OC)[C@@H](O)[C@H](C)O2)[C@H](C)[C@@H](O[C@@H]2O[C@H](C)C[C@H](N(C)C)[C@H]2O)[C@](C)(O)C[C@@H](C)C(=O)[C@H](C)[C@@H](O)[C@]1(C)O	inactive	
CCCN(C1CCN(C(=O)C2CCNCC2)CC1)[C@@H]1CCc2ccc(OC)cc2C1	inactive	
